# SMN2 splice enh: increases expression of the SMN2 splice variant. HEK293 SMN2-luciferase splicing reporter, luminescence, 30-36 h. Potency, µM (top dose mostly 46.1 µM), inactives show at the top dose activity change, positive = activation, most hits filed as activators. 2.8% of 210,000 active; also: % of control where 0% means no effect; nearly all actives have a fitted effect of over 55% in size
#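 HEK293 cells carry an SMN2 minigene-luciferase reporter in which exon 7 inclusion puts luciferase in frame. Cells were seeded at 2000 cells/well, attached for 10-12 hours, then exposed to compounds for 30-36 hours at 37C before ONE-Glo luminescence.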
# ELG1 genotox: genotoxicity induction in ELG1-luciferase HEK293T cells; HEK293T ELG1-luciferase reporter, luminescence, 16 h; Potency, µM (top dose mostly 46 µM), for inactives: at the top dose activity change, positive = activation, actives largely listed as activators; 1.3% of 330,000 active; also: % of control where 0% means no effect; nearly all actives have a fitted effect of over 60% in size
#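 Luminescence read-out: rising ELG1-luciferase signal, reflecting elevated ELG1 protein under genetic stress, flags genotoxic compounds. Cells were treated for 16 hr at 37 °C before ONE-Glo detection.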
# Rab9 prom act: Rab9 promoter activation; Huh7 Rab9 promoter-luciferase reporter, luminescence, 24 h; Potency, µM (titrated, usually from 9.22 µM), inactives show at the top dose activation, negative = inhibition, actives largely listed as activators; 2.8% of 320,000 active; also: % of control where 0% means no effect; nearly all actives have a fitted effect of over 60% in size
#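 Measured in stably transfected Huh7 cells bearing a Rab9 promoter–luciferase construct: 24 h compound treatment at 37 °C, followed by luminescence detection.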
# FLuc modulator: counter-screen for miR-21 project: firefly luciferase inhibitors or activators; purified FLuc, Km substrates, luminescence inhibition; Potency, µM (series often up to 57.5 µM), for the others: at the highest dose activity change, negative = inhibition, most hits filed as inhibitors; P08659; 6.9% of 360,000 active;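 also: plate controls were vehicle for no effect and reference inhibitor for full effect; nearly all actives have a fitted effect of over 55% in size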
# Target sequence (P08659 whole entry, looked up): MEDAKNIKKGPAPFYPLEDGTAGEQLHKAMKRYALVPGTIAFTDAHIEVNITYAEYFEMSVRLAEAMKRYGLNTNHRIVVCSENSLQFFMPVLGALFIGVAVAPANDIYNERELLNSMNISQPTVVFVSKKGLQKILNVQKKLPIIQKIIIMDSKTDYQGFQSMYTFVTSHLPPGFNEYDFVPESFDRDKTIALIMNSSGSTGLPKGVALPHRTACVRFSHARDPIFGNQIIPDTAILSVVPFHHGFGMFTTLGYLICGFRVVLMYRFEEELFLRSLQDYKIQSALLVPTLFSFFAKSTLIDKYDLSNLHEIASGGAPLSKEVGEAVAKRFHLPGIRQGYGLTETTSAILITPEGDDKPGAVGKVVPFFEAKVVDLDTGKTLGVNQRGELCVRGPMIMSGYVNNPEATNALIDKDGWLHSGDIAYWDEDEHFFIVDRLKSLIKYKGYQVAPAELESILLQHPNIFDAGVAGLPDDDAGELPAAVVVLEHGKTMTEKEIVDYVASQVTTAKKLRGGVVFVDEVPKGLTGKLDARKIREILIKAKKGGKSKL
#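 Biochemical qHTS of compounds, final roughly 60 µM downward over six points, against 10 nM purified firefly luciferase using Km concentrations of substrates (10 uM D-luciferin, 10 uM ATP) in Tris acetate pH 7.5 buffer; luminescence output.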
# KinaseGlo FLuc: counter-screen: inhibitors of Kinase-Glo firefly luciferase | Potency, µM (doses to about 38.3 µM), inactives show at the highest dose activity change, negative = inhibition, most hits filed as inhibitors | Kinase-Glo luciferase, ATP luminescence, 8 min | 0.28% of 200,000 active; also: % is scaled to controls: 0 for no effect and ±100 for the full control effect; nearly all actives have a fitted effect of over 60% in size
#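 Kinase-Glo luciferase light output from ATP and luciferin was measured with 10 uM ATP, within the enzyme's linear range. Buffer: 50 mM imidazole pH 7.2, 50 mM KCl, 7 mM MgCl2, 0.01% Tween 20, 0.05% BSA; luminescence read after 8 min at ambient temperature.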
# NPC1 promoter act: activates the NPC1 promoter | Huh7 NPC1 promoter luciferase reporter, 24 h | Potency, µM (doses to about 9.22 µM), without a hit: top-dose activation, usual class: activators | 2.4% of 320,000 active | AID 485313; also: % of control where 0% means no effect; nearly all actives have a fitted effect of over 60% in size
#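 Luminescence from an NPC1 promoter-driven luciferase reporter in stably transfected Huh7 cells was measured after 24 h compound treatment at 37 °C, followed by 10 min ambient incubation with luciferase detection reagent.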
# Starred values were filed as active, the others as inactive; ? = inconclusive; · = no result shown; ! = a repeat was not active; [ ] = remark or other dose. The list is not random: actives were taken first. Their share in the collection is about 7.3%. Calls follow the shape of the dose curve; as a rule, active = well fitted curve in the direction sought with a large enough effect; inconclusive = small, poorly fitted or top-dose-only effect, or another doubt; inactive = no such curve, though single readings can be large; an effect the other way counts as inactive or inconclusive. Potency is read from the fitted curve at half-maximal effect.
SMILES,SMN2 splice enh,ELG1 genotox,Rab9 prom act,FLuc modulator,KinaseGlo FLuc,NPC1 promoter act
CCOc1ccccc1NC(=O)CN1C(=O)COc2ccc(S(=O)(=O)N3CCCCC3)cc21,·,·,·,3%,·,·
CNC(=O)c1ccccc1NC(=O)c1c(O)c2c([nH]c1=O)CCCC2,6%,?,-6%,?,1%,2%
CCOC(=O)c1ccc(N2Cc3ccccc3C2)cc1O,·,?,?,8.5µM*,-1%,27%
Cc1ccc(C(=O)O/N=C(\N)c2ccccn2)c(C)c1,·,-17%,?,0.021µM*,·,0.032µM*
COc1ccccc1-c1cc(C(=O)NCc2cccs2)no1,-3%,6%,-5%,19µM*,-2%,13%
COc1ccc(OC)c(Nc2ncnc3sc(-c4ccccc4)cc23)c1,11%,-1%,-6%,?,1%,2%
CC1CC(C)CN(C(=O)c2cc3ccccc3o2)C1 (stereo unspecified),·,23µM*,?,?,·,23%
COc1ccc2c(c1)c1c(c(=O)n(Cc3ccccc3)c(=O)n1CC(=O)Nc1ccccc1OC)n2C,·,·,·,-4%,·,·
COc1cccc(OC)c1C(=O)NCCc1csc(-c2ccc(Cl)cc2)n1,·,·,·,-4%,·,·
Cc1ccc(-n2c(C)cc(/C=N/NC(=O)CC3(C)OCCO3)c2C)cc1,-50%,1%,-1%,24µM*,0%,-1%
CCOC(=O)c1cnn(-c2cccc(Cl)c2)c1C1CCN(C(=O)OC(C)(C)C)CC1,-4%,·,·,-1%,·,·
COc1cc(Nc2ncc3c(n2)CCN(Cc2cc(F)cc(F)c2)C3)cc(OC)c1,·,·,·,-4%,·,·
CCOC(=O)c1cccc(NC(=O)COc2ccc3c(C)cc(=O)oc3c2)c1,-28%,·,·,-3%,·,·
CCCCn1c(/C=C/c2ccco2)nc2ccccc21,16µM*,13%,12%,13µM*,-19%,11%
CCOC(=O)C1(Cc2cccc(OC)c2)CCCN(S(=O)(=O)N(C)C)C1 (stereo unspecified),·,-7%,1%,11%,·,-4%
CCc1ccc(NC(=O)C(=O)NCC(c2cccnc2)N2CCN(Cc3ccccc3)CC2)cc1 (stereo unspecified),·,·,·,-7%,·,·
Cc1c(/C=N\NC(=O)c2cccc(F)c2)cnn1C,23%,1%,4%,?,-10%,-3%
Cc1noc(C)c1-c1ccc2ncnc(NCc3ccccc3)c2c1,2.8µM*,·,·,·,-3%,·
CC(C)(C)c1ccc(/C=C/C(=O)N2CCCCC2)cc1,13µM*,?,1.6µM*,6.7µM*,-3%,4µM*
O=C(CSc1nnc(SCc2ccccc2Cl)s1)N/N=C/c1ccc(C(=O)O)cc1,·,0%,3%,3.4µM*,·,1%
O=C(CNC(=O)c1cccc(Br)c1)NCCc1nc2ccccc2[nH]1,-16%,-2%,0%,2%,-4%,-3%
O=C(/C=C/c1c(C(=O)O)[nH]c2cc(Cl)cc(Cl)c12)Nc1ccccc1,-11%,·,·,·,1%,·
O=C(NC(C(=O)N/N=C/c1c2ccccc2cc2ccccc12)c1n[nH]c(=O)c2ccccc12)c1ccccc1 (stereo unspecified),·,-3%,8%,1%,·,0%
CCOC(=O)N/N=C/c1cc(C)n(-c2ccccc2)c1C,-15%[1.84 µM],?,?,11µM*,-3%,24%
O=C(O)Cc1sc(-c2ccccc2)nc1-c1ccccc1,-2%,0%,2%,?,2%,2%
SMILES,SMN2 splice enh,ELG1 genotox,Rab9 prom act,FLuc modulator,KinaseGlo FLuc,NPC1 promoter act
O=C(N/N=C/C(Br)=C/c1ccccc1)c1ccc([N+](=O)[O-])cc1,·,0%[9.26 µM],0%,2%,·,-1%
CC(C)(C)OC(=O)N/N=C\c1ccc(OC(=O)c2ccco2)cc1,?,?,4µM*,2%,2%,?
C[Si](C)(C/C=C/CC[C@H](O)C1=CCCCC1=O)c1ccccc1,2%,·,·,·,-2%,·
Cc1ccc(/C=c2/sc3n(c2=O)CCCN=3)o1,13µM*,?,2.8µM*,15µM*,-9%,?
Cc1c(C(=O)Nc2ccccc2F)sc2nc3n(c(=O)c12)CCC3,·,?,2.5µM*,19µM*!,·,2.8µM*
CCN(CC)CCNC(=O)c1sc2nc(C)cc(C)c2c1-n1cccc1,·,·,·,-6%,·,·
CC(C)(C)S(=O)(=O)c1cnc(-c2ccc(Cl)cc2)nc1N,·,10%,2.2µM*,?,·,2.5µM*
Cc1nc(-c2cccnc2)sc1CCNS(=O)(=O)c1ccc(F)cc1,·,·,·,1%,·,·
Cc1ccc(-c2nnn3c2nc(NCc2ccc4c(c2)OCO4)c2ccccc23)cc1,2%,·,·,3%,·,·
COc1cc(OC)c(NS(=O)(=O)c2ccc3c(c2)CCCN3C(C)=O)cc1Cl,·,·,·,-8%,·,·
Cc1ccc(-c2cnc3c(Cl)c(C)nn3c2)cc1,3.2µM*,?,0.45µM*,1.3µM*,-30%,?
COCCNC(=O)c1cc(-c2ccccc2OC)on1,36%,?,?,21µM*,2%,9%
COCCCNC(=O)c1cc(Nc2ccc(OC)cc2OC)nc2ccccc12,·,-7%,-6%,19µM*,·,12%
Cc1ccc(NC(=O)c2nnn(CC(=O)Nc3ccc4c(c3)OCO4)c2N)cc1C,·,2%,2%,5.4µM*,·,-1%
Cc1ccc(Nc2nc(-c3sc(N)nc3C)cs2)cc1,·,?,2.2µM*,2.1µM*,·,0.79µM*
Cc1cc(N)c2cc(NC(=O)Nc3ccc4nc(C)cc(N)c4c3)ccc2n1,8%[9.22 µM],·,·,·,-7%[7.66 µM],·
CC(=O)NC1=C(OS(=O)(=O)c2ccc(C)cc2)CN(C)C1=O,-15%[9.22 µM],·,·,·,-8%[7.66 µM],·
COc1ccc(C2=C(N3CCN(c4cccc(C)c4)C(C)C3)c3ccccc3C2=O)cc1 (stereo unspecified),1%,·,·,0%,·,·
CCOC(=O)c1c(-c2ccccc2)nc2cc(C)ccn12,25%,13%,?,11µM*,-6%,?
Fc1cccc(Nc2c3c(nc4ccccc24)CCC3)c1,·,-3%,4%[1.84 µM],-2%,·,-11%
C=CCNC(=O)CCc1nnc(C2(c3ccc(Cl)cc3)CCC2)o1,8.9µM*,?,3.2µM*,17µM*,-5%,29%
CCc1ccc(NC(=O)CCC(=O)Nc2nnc(C(F)(F)F)s2)cc1,·,9%,0%,27µM*,·,21%
CC(C)c1ccc(S(=O)(=O)N2CCC(n3c(C(F)(F)F)nc4cccnc43)CC2)cc1,·,·,·,-6%,·,·
CC1=NN(C(N)=S)C(=O)C1N=Nc1c(Cl)cc([N+](=O)[O-])cc1Cl (stereo unspecified),·,9%,?,13µM*,·,?
Cc1ccc(C(=O)NCC(c2cccnc2)N2CCc3ccccc3C2)cc1C (stereo unspecified),·,·,·,2.7µM*,·,·

# High-throughput results: PubChem BioAssay, National Center for Advancing Translational Sciences (NCATS)
